Where “and” joins values, the source holds several entries; their conditions need not be identical. Identical values can stand only once. Results filed as inconclusive are left out. The source holds several records for some structures; these can differ, active in one and inactive in another. Calls of active or inactive are those of the source. Unless noted, the call rests on the fitted dose curve; in most records, active means well fitted curve in the direction sought with a large enough effect in the repeat runs; inconclusive means weak or mixed curves; inactive means no such curve, though single readings can be large; an effect the other way counts as inactive or inconclusive.
Tests used:
[1] = qHTS assay to identify aromatase inhibitors - cell viability counter screen (AID 743084);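 further: cells stimulated with testosterone during compound exposure; nearly all actives have a fitted effect of over 55% in size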; further: potency means the concentration at half of the fitted maximal effect
[2] = biological target: Aryl hydrocarbon receptor (Homo sapiens) (UniProt P35869); test: qHTS assay to identify small molecule that activate the aryl hydrocarbon receptor (AhR) signaling pathway (AID 743085); further: nearly all actives have a fitted effect of over 15% in size; further: potency means the concentration at half of the fitted maximal effect;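 on activation: HG2L7.5c1 human HepG2 liver cells with stably integrated DRE-driven firefly reporter; series mostly up to about 70 µM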
Method in brief: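 Steps: seed HepG2-AhR-luc cells; allow 5 h at 37C; pin-transfer test compound or vehicle; incubate 24 h at 37C; add viability dye (30 min, 37C) and read fluorescence; add luciferase substrate (30 min, RT) and read luminescence.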

[3] = biological target: Peroxisome proliferator-activated receptor gamma (Homo sapiens) (UniProt P37231); test: qHTS assay to identify small molecule agonists of the peroxisome proliferator-activated receptor gamma (PPARg) signaling pathway (AID 743094; active means well fitted activation curve with a large enough effect in the signal ratio in the repeat runs, not every such curve was filed as active; the % refers to the signal ratio)
Method in brief: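 Beta-lactamase FRET fluorescence was the read-out after a 1 h room-temperature substrate step, following 17 h compound treatment at 37C of HEK293H cells expressing a UAS-driven bla reporter responsive to PPARg.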

[4] = qHTS assay to identify small molecule antagonists of the peroxisome proliferator-activated receptor gamma (PPARg) signaling pathway - cell viability counter screen (AID 743194); further: nearly all actives have a fitted effect of over 55% in size
Method in brief: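 Viability was measured as CellTiter-Glo luminescence in GeneBLAzer PPARg UAS-bla HEK293H cells. These cells had been exposed 17 h at 37 C to compounds together with rosiglitazone at 50 nM final, with the beta-lactamase readout taken in the same wells.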

[5] = qHTS assay for small molecule agonists of the antioxidant response element (ARE) signaling pathway (AID 743202; active means well fitted activation curve with a large enough effect in the signal ratio in the repeat runs, not every such curve was filed as active; the % refers to the signal ratio; further: potency means the concentration at half of the fitted maximal effect)
Method in brief: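 Quantitative high-throughput format in HepG2 cells bearing an integrated ARE-beta-lactamase reporter. Compound exposure lasted 16 h at 37 C, and fluorescence was read 2 h after adding LiveBLAzer B/G substrate at room temperature.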

[6] = qHTS assay for small molecule agonists of the antioxidant response element (ARE) signaling pathway - cell viability counter screen (AID 743203; calls by dose curve; further: nearly all actives have a fitted effect of over 55% in size; further: potency means the concentration at half of the fitted maximal effect)
Method in brief: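 HepG2 cells carrying ARE-driven beta-lactamase; 2,000 cells/well; 5 hrs plating; compound pinned from DMSO; 16 hrs 37C/5% CO2; CellTiter-Glo added; 30 min RT; luminescence.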

[7] = qHTS assay for small molecule activators of the heat shock response signaling pathway - cell viability counter screen (AID 743209); further: nearly all actives have a fitted effect of over 50% in size
Method in brief: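 Luminescence from CellTiter-Glo, added after the beta-lactamase FRET read, gave the viability signal. Cells were HSE-bla HeLa treated with DMSO-dissolved compounds for 5 h at 37 C following overnight plating.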

[8] = qHTS assay to identify small molecule agonists of the peroxisome proliferator-activated receptor delta (PPARd) signaling pathway - cell viability counter screen (AID 743211); further: nearly all actives have a fitted effect of over 55% in size; further: potency means the concentration at half of the fitted maximal effect
Method in brief: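 Viability of GeneBLAzer PPARd UAS-bla HEK293H cells was assessed after 17 h compound incubation at 37C, using CellTiter-Glo reagent added after the reporter read and luminescence recorded 30 min later.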

[9] = biological target: Peroxisome proliferator-activated receptor delta (Homo sapiens) (UniProt Q03181); test: qHTS assay to identify small molecule agonists of the peroxisome proliferator-activated receptor delta (PPARd) signaling pathway (AID 743212; calls by dose curve)
Method in brief: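 HEK293H PPARd-bla cells; 5 h preincubation 37 C/5% CO2; compound (DMSO) 37 C; LiveBLAzer B/G FRET substrate 2 h RT; fluorescence intensity.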

[10] = qHTS assay to identify small molecule antagonists of the peroxisome proliferator-activated receptor delta (PPARd) signaling pathway - cell viability counter screen (AID 743213); further: nearly all actives have a fitted effect of over 50% in size; further: potency means the concentration at half of the fitted maximal effect
Method in brief: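 Luminescence from CellTiter-Glo, added after the bla read and incubated 30 min at room temperature, gives viability of HEK293H PPARd-bla cells exposed to compounds for 17 h at 37 C with 300 nM L165041.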

[11] = biological target: Peroxisome proliferator-activated receptor delta (Homo sapiens) (UniProt Q03181); test: qHTS assay to identify small molecule antagonists of the peroxisome proliferator-activated receptor delta (PPARd) signaling pathway (AID 743215; active means well fitted inhibition curve with a large enough effect in the signal ratio in the repeat runs, not every such curve was filed as active; the % refers to the signal ratio;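 further: cells stimulated with agonist L165041 at 300 nM final during compound exposure; series mostly up to about 62 µM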)
Method in brief: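 Read-out is beta-lactamase FRET fluorescence, measured 2 h after substrate addition at room temperature. Beforehand, UAS-bla HEK293H cells carrying the PPARd reporter were exposed to compounds with L165041 at 300 nM final for 17 h at 37 C.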

[12] = qHTS assay to identify small molecule agonists of the farnesoid-X-receptor (FXR) signaling pathway - cell viability counter screen (AID 743218); further: nearly all actives have a fitted effect of over 45% in size; further: potency means the concentration at half of the fitted maximal effect
Method in brief: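 HEK 293T FXR-bla cells; 5 h pre-incubation, 16 h compound exposure at 37 C; LiveBLAzer substrate 2 h RT, then CellTiter-Glo 30 min RT, luminescence.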

[13] = qHTS assay to identify small molecule antagonists of the farnesoid-X-receptor (FXR) signaling pathway - cell viability counter screen (AID 743221; active means well fitted cell-killing curve with a large enough effect in the repeat runs, not every such curve was filed as active; further: nearly all actives have a fitted effect of over 50% in size)
Method in brief: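 Quantitative HTS of the Tox21 10K library run in parallel with the beta-lactamase reporter read. HEK 293T cells carrying a UAS-driven bla reporter got compound and 50 uM CDCA (final) for 16 h; ATP-based luminescence followed.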

[14] = biological target: Vitamin D3 receptor (Homo sapiens) (UniProt P11473); test: qHTS assay to identify small molecule agonists of the vitamin D receptor (VDR) signaling pathway (AID 743222; calls by dose curve)
Method in brief: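 VDR-bla cells, 2,000/well; 4 h preincubation 37C; cpd (DMSO) 16 h; LiveBLAzer B/G substrate 2 h RT; fluorescence intensity read.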

[15] = biological target: Vitamin D3 receptor (Homo sapiens) (UniProt P11473); test: qHTS assay to identify small molecule antagonists of the vitamin D receptor (VDR) signaling pathway (AID 743223; active means well fitted inhibition curve with a large enough effect in the signal ratio in the repeat runs, not every such curve was filed as active; the % refers to the signal ratio)
Method in brief: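 Fluorescence from LiveBLAzer B/G FRET substrate, read after 2 h at room temperature, reflects beta-lactamase reporter activity in VDR-bla cells treated 16 h at 37C with compounds and agonist 1alpha,25-dihydroxyvitamin D3 (3 nM final).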

[16] = qHTS assay to identify small molecule that activate the aryl hydrocarbon receptor (AhR) signaling pathway - cell viability counter screen (AID 743086);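 further: HepG2 liver cells carrying the AhR DRE luciferase reporter; series mostly up to about 70 µM; nearly all actives have a fitted effect of over 45% in size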
Method in brief: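 Cytotoxicity counter screen: CellTiter-Fluor signal (30 min, 37 C) in 4000 HepG2 cells/well carrying the DRE-luciferase reporter, following 24 h compound exposure at 37 C.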

[17] = biological target: Bile acid receptor (Homo sapiens) (UniProt Q96RI1); test: qHTS assay to identify small molecule antagonists of the farnesoid-X-receptor (FXR) signaling pathway (AID 743217; active means well fitted inhibition curve with a large enough effect in the signal ratio in the repeat runs, not every such curve was filed as active; the % refers to the signal ratio; further: potency means the concentration at half of the fitted maximal effect)
Method in brief: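 HEK 293T FXR-UAS-bla, 5000 cells/well; compound + CDCA 50 uM final; 16 h, 37 °C; B/G FRET substrate 2 h RT; fluorescence.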

[18] = biological target: Bile acid receptor (Homo sapiens) (UniProt Q96RI1); test: qHTS assay to identify small molecule agonists of the farnesoid-X-receptor (FXR) signaling pathway (AID 743220; active means well fitted activation curve with a large enough effect in the signal ratio in the repeat runs, not every such curve was filed as active; the % refers to the signal ratio)
Method in brief: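 Beta-lactamase reporter under UAS control in GeneBLAzer FXR HEK 293T cells (5000/well) measured with LiveBLAzer FRET substrate after 2 h at room temperature. Compound exposure lasted 16 h at 37C.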

[19] = biological target: Peroxisome proliferator-activated receptor gamma (Homo sapiens) (UniProt P37231); test: qHTS assay to identify small molecule antagonists of the peroxisome proliferator-activated receptor gamma (PPARg) signaling pathway (AID 743191; calls by dose curve; further: series mostly up to about 63 µM; nearly all actives have a fitted effect of over 30% in size)
Method in brief: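 Beta-lactamase reporter under UAS control in HEK293H PPARg-bla cells; compound treatment 17 h at 37C. Read-out: fluorescence intensity after 1 h room-temperature incubation with LiveBLAzer B/G FRET substrate.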

[20] = qHTS assay for small molecule activators of the heat shock response signaling pathway (AID 743210; active means well fitted activation curve with a large enough effect in the signal ratio in the repeat runs, with a control signal flat, not every such curve was filed as active; the % refers to the signal ratio;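 further: HeLa cells with beta-lactamase reporter driven by heat shock elements; series mostly up to about 63 µM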)
Method in brief: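 HeLa HSE-bla cells, overnight plating; cpd in DMSO 5 h, 37 C; LiveBLAzer B/G FRET substrate 2.5 h RT; fluorescence intensity read.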

Measured: Potency

Chain of Peroxisome proliferator-activated receptor delta (Homo sapiens) (Q03181 whole entry, looked up): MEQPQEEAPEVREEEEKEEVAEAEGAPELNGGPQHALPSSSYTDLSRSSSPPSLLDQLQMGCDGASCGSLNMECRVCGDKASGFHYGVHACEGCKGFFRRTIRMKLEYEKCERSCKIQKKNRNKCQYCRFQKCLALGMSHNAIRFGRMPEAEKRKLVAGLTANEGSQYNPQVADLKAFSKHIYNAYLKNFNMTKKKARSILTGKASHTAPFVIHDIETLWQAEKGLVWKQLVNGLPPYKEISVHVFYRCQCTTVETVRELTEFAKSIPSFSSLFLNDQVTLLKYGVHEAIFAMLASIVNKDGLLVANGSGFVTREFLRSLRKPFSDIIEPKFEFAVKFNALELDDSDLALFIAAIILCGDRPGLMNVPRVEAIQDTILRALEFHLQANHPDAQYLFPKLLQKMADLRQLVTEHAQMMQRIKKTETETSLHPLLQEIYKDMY
Chain of Peroxisome proliferator-activated receptor gamma (Homo sapiens) (P37231 whole entry, looked up): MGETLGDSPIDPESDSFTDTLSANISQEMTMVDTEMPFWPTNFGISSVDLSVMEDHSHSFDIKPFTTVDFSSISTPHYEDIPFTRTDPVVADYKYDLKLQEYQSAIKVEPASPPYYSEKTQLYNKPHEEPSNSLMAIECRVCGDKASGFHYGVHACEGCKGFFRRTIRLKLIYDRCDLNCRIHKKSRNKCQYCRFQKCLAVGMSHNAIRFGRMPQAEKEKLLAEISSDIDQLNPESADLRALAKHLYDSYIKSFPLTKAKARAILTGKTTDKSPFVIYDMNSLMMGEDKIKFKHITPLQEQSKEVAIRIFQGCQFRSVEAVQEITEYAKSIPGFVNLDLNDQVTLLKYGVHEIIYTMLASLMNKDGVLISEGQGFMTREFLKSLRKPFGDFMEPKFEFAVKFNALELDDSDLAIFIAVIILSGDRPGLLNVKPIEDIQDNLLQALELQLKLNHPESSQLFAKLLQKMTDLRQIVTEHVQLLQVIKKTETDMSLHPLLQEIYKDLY
Chain of Vitamin D3 receptor (Homo sapiens) (P11473 whole entry, looked up): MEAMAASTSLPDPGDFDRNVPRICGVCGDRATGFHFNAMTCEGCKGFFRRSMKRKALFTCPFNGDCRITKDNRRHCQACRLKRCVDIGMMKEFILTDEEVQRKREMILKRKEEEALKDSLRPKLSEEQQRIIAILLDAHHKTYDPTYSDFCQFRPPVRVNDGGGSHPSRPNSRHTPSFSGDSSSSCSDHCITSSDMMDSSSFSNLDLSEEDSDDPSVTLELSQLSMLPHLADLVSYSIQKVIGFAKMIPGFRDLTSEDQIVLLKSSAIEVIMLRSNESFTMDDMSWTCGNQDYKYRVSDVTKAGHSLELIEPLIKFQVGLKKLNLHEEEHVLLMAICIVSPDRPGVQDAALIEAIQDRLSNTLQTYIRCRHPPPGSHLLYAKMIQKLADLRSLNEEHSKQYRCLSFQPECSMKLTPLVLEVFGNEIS
Chain of Aryl hydrocarbon receptor (Homo sapiens) (P35869 whole entry, looked up): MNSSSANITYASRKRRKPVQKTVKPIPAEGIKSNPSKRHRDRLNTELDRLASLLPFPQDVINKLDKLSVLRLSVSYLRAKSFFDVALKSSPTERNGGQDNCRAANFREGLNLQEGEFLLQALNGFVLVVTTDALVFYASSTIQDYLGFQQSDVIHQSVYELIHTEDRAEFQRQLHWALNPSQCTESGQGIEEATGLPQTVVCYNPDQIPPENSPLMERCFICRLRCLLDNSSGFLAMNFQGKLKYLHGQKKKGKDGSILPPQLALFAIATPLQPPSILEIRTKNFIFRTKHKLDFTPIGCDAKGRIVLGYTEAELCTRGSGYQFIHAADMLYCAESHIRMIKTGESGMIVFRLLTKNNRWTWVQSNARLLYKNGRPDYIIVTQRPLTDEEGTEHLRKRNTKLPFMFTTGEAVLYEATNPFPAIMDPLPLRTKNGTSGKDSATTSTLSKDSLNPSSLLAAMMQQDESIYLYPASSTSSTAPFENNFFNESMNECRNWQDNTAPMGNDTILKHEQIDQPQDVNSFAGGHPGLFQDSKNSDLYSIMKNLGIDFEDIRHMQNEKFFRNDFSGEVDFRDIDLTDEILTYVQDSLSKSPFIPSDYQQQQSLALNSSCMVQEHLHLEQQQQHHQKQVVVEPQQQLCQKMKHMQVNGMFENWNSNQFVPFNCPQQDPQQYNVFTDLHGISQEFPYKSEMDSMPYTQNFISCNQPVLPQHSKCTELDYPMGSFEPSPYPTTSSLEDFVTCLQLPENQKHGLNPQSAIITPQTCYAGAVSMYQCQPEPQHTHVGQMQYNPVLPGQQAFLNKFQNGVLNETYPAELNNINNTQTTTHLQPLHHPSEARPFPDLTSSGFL
Chain of Bile acid receptor (Homo sapiens) (Q96RI1 whole entry, looked up): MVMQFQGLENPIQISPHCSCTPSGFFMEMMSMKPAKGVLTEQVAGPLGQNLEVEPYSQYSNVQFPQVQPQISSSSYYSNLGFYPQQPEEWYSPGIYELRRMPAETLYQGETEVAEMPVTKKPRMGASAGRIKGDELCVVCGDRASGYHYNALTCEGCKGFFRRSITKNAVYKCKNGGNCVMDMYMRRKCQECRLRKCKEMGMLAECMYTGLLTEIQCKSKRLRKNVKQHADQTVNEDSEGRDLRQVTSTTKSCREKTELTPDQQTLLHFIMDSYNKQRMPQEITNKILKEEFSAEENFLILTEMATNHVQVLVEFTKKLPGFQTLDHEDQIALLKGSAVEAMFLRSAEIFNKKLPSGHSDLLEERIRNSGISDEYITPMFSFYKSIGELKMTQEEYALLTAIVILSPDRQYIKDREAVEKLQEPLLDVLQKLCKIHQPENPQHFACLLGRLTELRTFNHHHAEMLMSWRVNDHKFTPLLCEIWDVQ

C[N+](C)(C)CCO
inactive: [1] | [2] | [3] | [4] | [5] | [6] | [7] | [8] | [9] | [10] | [11] | [12] | [13] | [14] | [15]

Cc1ccc(C(C)(C)C)c(O)c1
inactive: [2] | [16] | [3] | [4] | [5] | [6] | [7] | [8] | [10] | [17] | [12] | [18] | [13] | [14] | [15]

c1ccc2c(c1)ccc1ncccc12
inactive: [1] | [3] | [19] | [4] | [6] | [7] | [20] | [8] | [10] | [11] | [12] | [13]

CC/C(=C(/CC)c1ccc(O)cc1)c1ccc(O)cc1
inactive and 68 µM (active): [1]
inactive: [16] | [7] | [18] | [13] | [14] | [15]
active: [8] 61.6 µM | [10] 34.4 µM | [17] 16.8 µM

C=CCOC(=O)C(=C)C
inactive: [16] | [4] | [5] | [6] | [7] | [20] | [8] | [9] | [10] | [11] | [12] | [14] | [15]

CCOC(=O)C(C)Oc1ccc(Oc2cnc3cc(Cl)ccc3n2)cc1 (configuration not stated)
inactive: [1] | [16] | [3] | [19] | [4] | [5] | [6] | [7] | [8] | [9] | [10] | [11] | [17] | [12] | [18] | [13] | [14]

c1ccc2c(c1)ccc1cc3c(ccc4ccccc43)cc12
active: [2] 958 nM and 121 nM | [5] 538 nM and 959 nM
inactive: [1] | [4] | [6] | [7] | [20] | [8] | [9] | [10] | [11] | [17] | [12] | [18]

CCO[Si](CCCNC(N)=O)(OCC)OCC
inactive: [1] | [2] | [3] | [4] | [5] | [6] | [7] | [8] | [9] | [10] | [11] | [17] | [12] | [18] | [13] | [14] | [15]

C[C@]12CC[C@@H]3c4ccc(O)cc4CC[C@H]3[C@@H]1CC[C@@H]2O
inactive: [1] | [2] | [4] | [6] | [7] | [20] | [8] | [9] | [10] | [11] | [12] | [13] | [14] | [15]

OC[C@@H](O)[C@@H](O[C@@H]1O[C@H](CO)[C@H](O)[C@H](O)[C@H]1O)[C@H](O)[C@@H](O)CO
inactive: [1] | [16] | [3] | [4] | [5] | [6] | [7] | [8] | [10] | [12] | [13] | [14] | [15]

CN(Cc1cnc2nc(N)nc(N)c2n1)c1ccc(C(=O)N[C@@H](CCC(=O)O)C(=O)O)cc1
active: [5] 9.7 nM and 59.6 nM | [6] 6.1 nM and 47.3 nM | [17] 0.376 µM
inactive: [1] | [16] | [7] | [18]

C=C[C@H]1CN2CC[C@H]1C[C@@H]2[C@@H](O)c1ccnc2ccc(OC)cc12
24.1 µM (active) and inactive: [12]
inactive: [1] | [16] | [4] | [5] | [6] | [7] | [8] | [9] | [10] | [11] | [13]

C/C=C/C(=O)N(CC)c1ccccc1C
inactive: [1] | [2] | [3] | [4] | [5] | [6] | [7] | [20] | [8] | [10] | [12] | [14] | [15]

From PubChem BioAssay (Tox21)
